Screening data (PubChem BioAssay)
Her2 expr inh = inhibitors of human Her2 kinase expression; P04626; 0.69% of 65,000 active; SKBR-3 HER2 protein level, AlphaScreen, 18-24 h; hits give low values; AID 645; HER2 level % of control, % at 10 µM;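 active = HER2 level under 5% of the carrier-only control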;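 also: 100% = DMSO carrier and 0% = 500 nM PU-H71 HSP90 inhibitor; lower value means stronger loss of Her2 protein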
Target sequence (P04626 whole entry, looked up): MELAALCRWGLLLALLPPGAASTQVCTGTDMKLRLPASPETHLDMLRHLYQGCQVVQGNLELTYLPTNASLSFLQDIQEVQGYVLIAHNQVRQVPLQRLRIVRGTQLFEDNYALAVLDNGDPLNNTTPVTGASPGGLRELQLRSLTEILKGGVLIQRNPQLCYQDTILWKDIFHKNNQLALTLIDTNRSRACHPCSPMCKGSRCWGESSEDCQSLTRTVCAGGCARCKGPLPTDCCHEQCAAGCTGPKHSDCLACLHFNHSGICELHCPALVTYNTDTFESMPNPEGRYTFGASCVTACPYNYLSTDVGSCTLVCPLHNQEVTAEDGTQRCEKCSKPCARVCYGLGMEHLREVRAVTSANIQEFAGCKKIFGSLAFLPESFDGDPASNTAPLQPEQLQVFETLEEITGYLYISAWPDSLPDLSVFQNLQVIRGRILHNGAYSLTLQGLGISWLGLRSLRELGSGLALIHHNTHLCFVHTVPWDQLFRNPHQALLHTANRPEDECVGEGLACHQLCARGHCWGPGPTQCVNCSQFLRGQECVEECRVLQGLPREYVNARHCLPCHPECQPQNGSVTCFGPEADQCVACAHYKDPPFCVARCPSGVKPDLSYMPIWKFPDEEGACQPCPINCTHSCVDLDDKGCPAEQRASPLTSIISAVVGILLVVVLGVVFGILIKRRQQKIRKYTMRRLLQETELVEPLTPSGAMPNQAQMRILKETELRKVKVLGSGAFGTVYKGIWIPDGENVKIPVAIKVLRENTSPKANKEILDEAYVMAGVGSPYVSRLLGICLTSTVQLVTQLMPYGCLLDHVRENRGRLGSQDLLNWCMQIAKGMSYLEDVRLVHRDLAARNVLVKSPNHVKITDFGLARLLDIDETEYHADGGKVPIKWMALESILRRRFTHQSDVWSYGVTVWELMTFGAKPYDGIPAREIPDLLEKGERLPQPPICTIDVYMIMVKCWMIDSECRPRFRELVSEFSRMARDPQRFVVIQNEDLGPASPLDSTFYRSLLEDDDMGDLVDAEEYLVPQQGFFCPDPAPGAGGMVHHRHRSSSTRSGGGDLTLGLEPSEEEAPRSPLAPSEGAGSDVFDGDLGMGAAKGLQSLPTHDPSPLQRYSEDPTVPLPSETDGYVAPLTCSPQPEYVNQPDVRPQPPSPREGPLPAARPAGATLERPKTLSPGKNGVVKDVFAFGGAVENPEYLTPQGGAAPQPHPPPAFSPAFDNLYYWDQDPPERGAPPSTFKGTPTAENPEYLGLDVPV
Cdc25B inh = inhibitors of human Cdc25B phosphatase; P30305; recombinant Cdc25B, OMFP fluorescence Ex485/Em525; inhibition, %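 (compounds tested at 10 µM final in the well)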; 0.1% of 65,000 active; in the data active = inhibition above about 50%
MKP-1 inh = inhibitors of human MKP-1 phosphatase; P28562; recombinant MKP-1, OMFP hydrolysis fluorescence; inhibition, %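 (compounds tested at a single concentration somewhere between 10 and 100 µM)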; 0.15% of 65,000 active; AID 374;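 active = inhibition above about 50%, limit read from the data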;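 also: 0% = DMSO max control wells and 100% = wells with enzyme stopped by NaOH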
SKBR3 24h inh = SK-BR-3 proliferation inhibitors; AID 847; SK-BR-3 viability, CellTiter-Glo ATP luminescence, 24 h; hits give low values; viability, % at 10 µM; 0.47% of 41,000 active;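 active = viability at or below the median of all test compounds minus 3 SD, in both replicates if run twice, cut at about 45% in these data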;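 also: 100% = median untreated cell wells and 0% = median positive control drug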
Hsp90 inh = displaces geldanamycin probe from tumor Hsp90; P07900; NCI-N417 lysate Hsp90, Cy3B-geldanamycin FP displacement; inhibition, % at 30 µM; 0.35% of 64,000 active; AID 429;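 active = inhibition above 50%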;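 also: 0% = tracer plus lysate wells and 100% = tracer alone without lysate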
The depositor's hits bear a star; / = not tested or not shown. Most compounds without a hit are left out; they make up all but 1.5% or so of the library.

SMILES	Her2 expr inh	Cdc25B inh	MKP-1 inh	SKBR3 24h inh	Hsp90 inh
CCCCN(CCCC)CCNC(=O)Cc1nc2c(c(=O)[nH]c(=O)n2C)n1C	102.6	-7.5	-6.2	110.5	4.0
CCOC(=O)c1sc(NC(=O)CSc2n[nH]c(-c3ccccc3)n2)c(C#N)c1C	46.5	6.0	12.5	113.8	-4.1
Oc1ccc(-c2nc(-c3ccc(O)c(O)c3)cs2)cc1	45.9	8.0	7.3	/	99.4*
Cc1ccccc1OCC(O)Cn1c(NCCN(C)C)nc2c1c(=O)n(C)c(=O)n2C (stereo unspecified)	79.4	-0.1	3.3	/	92.0*
N#C/C(=C\c1ccc(O)c(O)c1)C(=O)NCCCNC(=O)/C(C#N)=C/c1ccc(O)c(O)c1	/	/	/	/	81.0*
CC12CC(NC(=O)N1c1ccc(C(=O)N3CCN(c4ccc(F)cc4)CC3)cc1)c1ccccc1O2 (stereo unspecified)	81.8	8.1	53.2*	91.1	0.5
NC(=O)C(=O)O	/	/	/	/	-0.1
Cc1cc(/C=C(/C#N)c2cccc(F)c2)c(C)n1-c1cccnc1	74.1	-7.4	-6.3	77.9	-11.9
Cc1c(N=CC=Nc2c(C)n(C)n(-c3ccccc3)c2=O)c(=O)n(-c2ccccc2)n1C	118.9	0.9	6.1	/	-3.3
CC(=O)C1C(c2ccccc2Cl)NC(=O)NC1(O)C(F)(F)F (stereo unspecified)	83.8	0.9	8.9	/	-2.3
CCOc1ccc(N2C(=O)CC(Sc3nc(C)cc(C)c3C#N)C2=O)cc1 (stereo unspecified)	-9.9*	4.4	29.4	86.4	-1.4
COc1cccc2c1C(=O)c1c(O)c3c(c(O)c1C2=O)C[C@@](O)(C(C)=O)C[C@@H]3O[C@H]1C[C@H](N)[C@H](O)[C@H](C)O1	79.3	-1.4	6.2	98.7	79.6*
CC1CC(C)(C)Nc2ccc(OC(=O)c3ccco3)cc21 (stereo unspecified)	-31.2*	-13.3	-0.5	19.8*	4.2
O=c1cc(N2CCOCC2)oc2c(-c3ccccc3)cccc12	/	/	/	/	2.1
COC(=O)c1[nH]c2ccc(C)cc2c1NS(=O)(=O)c1ccc(F)cc1	103.1	-8.5	9.2	37.9*	-5.2
CS(=O)(=O)n1nc(OC(=O)c2cccc3ccccc23)cc1N	60.2	-9.1	2.6	42.4*	2.6
CCOC(=O)C1C(c2ccccc2Cl)NC(=O)N(C)C1(O)C(F)(F)F (stereo unspecified)	-28.4*	2.5	-8.4	84.3	0.7
O=c1[nH]c(C2CCCN(S(=O)(=O)c3ccccc3)C2)nc2c1nnn2Cc1ccccc1 (stereo unspecified)	91.3	-3.0	41.4	/	-4.7
Cc1nc2c(C)cccn2c1/C(O)=C1\C(=O)C(=O)N(CCN(C)C)C1c1ccncc1 (stereo unspecified)	67.2	55.6*	-9.7	92.9	-4.2
Cc1[nH]c2ccccc2c1C(=O)COC(=O)C1CCC(=O)N1 (stereo unspecified)	-20.6*	3.6	18.6	/	-0.7
CCOCCCNC(=O)C(c1ccc(OC)cc1)N(Cc1ccc2c(c1)OCO2)C(=O)CNC(C)=O (stereo unspecified)	-21.8*	/	/	61.6	/
O=C(NCC1CCCCC1)C1CCN(C(=O)NC2CCCCC2)CC1	109.8	-7.3	14.9	34.7*	-0.9
Cc1cccc(Nc2nc(-c3ccccn3)cs2)n1	-20.9*	-3.2	11.6	112.4	13.7
COc1ccccc1N1CCN(C(c2cccs2)c2nnnn2C2CCCC2)CC1 (stereo unspecified)	-30.2*	11.7	6.7	91.8	0.2
CCOC(=O)c1ccc(NCc2ccc3c(c2)OCO3)cc1	97.0	-11.5	-6.0	43.1*	-1.2
SMILES	Her2 expr inh	Cdc25B inh	MKP-1 inh	SKBR3 24h inh	Hsp90 inh
O=C(Nc1ccccc1)c1ccccc1O	141.4	-11.1	5.8	71.4	1.3
CCOC(=O)N1CCC(NC(=O)c2cccn3c(=O)c4cc(Br)ccc4nc23)CC1	75.9	-6.6	52.9*	/	-3.6
Clc1cccc(-c2nnc(-c3ccccc3)o2)c1	-8.2*	-7.7	-4.3	18.3*	-4.6
C[C@H](NC(=O)/C(C#N)=C/c1ccc(O)c(O)c1)c1ccccc1	/	/	/	/	74.9*
CNc1ncnc2c1ncn2[C@H]1C[C@H](OP(=O)(O)O)[C@@H](COP(=O)(O)O)O1	/	/	/	/	-2.3
CCOC(=O)C(CC)n1cnc2sc3c(c2c1=O)CCC3 (stereo unspecified)	122.5	83.5*	-23.9	110.5	2.1
CCc1ccccc1NC(=O)CN1C(=O)C2CCCN2c2ncc(Cl)cc21 (stereo unspecified)	80.2	-5.5	4.2	96.3	-6.0
COC(=O)c1[nH]c2ccc(C)cc2c1NC(=O)CN1CCCc2ccccc21	-22.1*	-1.2	6.3	101.9	-10.7
O=C(Cn1nnc(-c2ccccc2)n1)OCc1ccccc1	81.3	72.1*	-1.4	99.8	-0.9
c1cncc(-c2nc(-c3ccc4c(c3)OCO4)cs2)c1	80.9	-13.7	-20.8	/	-0.2
CC(=O)NCCc1ccc(S(=O)(=O)NCc2ccc3c(c2)OCO3)cc1	121.0	-7.8	3.4	116.1	-1.4
CCn1c(SCC(=O)N2CCOCC2)nc2oc3c(Cl)cc(Cl)cc3c(=O)c2c1=O	-1.7*	-1.3	37.3	98.0	-38.9
Cc1nc2nc(-c3ccco3)nn2c(C)c1Cl	-8.6*	-5.2	-11.7	112.7	-6.9
CC(C)N(Cc1nc(-c2ccccc2)no1)C(=O)CN1C(=O)c2ccccc2C1=O	-19.1*	1.3	-5.2	95.0	-1.3
C1=CC2c3ccccc3NC(c3ccncc3)C2C1 (stereo unspecified)	95.9	4.1	-14.2	93.6	-9.5
COc1ccc(OC)c(NC(=O)CSc2nnc(Cc3cccn3C)n2CCc2ccccc2)c1	101.4	-28.6	65.4*	/	-0.9
CCOC(=O)c1oc2c(O)c(O)ccc2c(=O)c1-c1nncn1-c1ccccc1	85.4	2.6	-3.3	94.0	60.6*
c1ccc(CC2CCN(C(c3cccs3)c3nnnn3C3CCCC3)CC2)cc1 (stereo unspecified)	95.3	-8.4	-8.5	108.3	-4.5
O=C(CN(c1ccccc1)S(=O)(=O)c1ccc(F)cc1)N1CCCCCC1	118.7	-9.4	9.9	117.3	0.7
CCOC(=O)c1ccc(NC2c3ncccc3C(=O)N2Cc2ccc(F)cc2)cc1 (stereo unspecified)	106.3	-2.6	52.1*	/	-1.2
COc1ccc(CNc2ccc(C(=O)O)cc2)cc1	-30.2*	10.4	-4.4	108.2	-1.4
CCOc1ccc2[nH]c(C)c(CN(C)C)c(=O)c2c1	109.2	-14.6	1.6	103.6	-4.0
CCOC(=O)N1CCC(NC(=O)c2cn(-c3ccc(OC)cc3)c(=O)c3ccccc23)CC1	119.5	-3.5	15.2	/	-3.1
O=C(NCc1ccco1)N1c2ccccc2Sc2ccccc21	151.7	-8.2	7.6	80.8	/
Cc1cccc(C)c1NC(=O)C[N+](C)(C)C	/	/	/	/	-1.2
O=C(c1cccc(COCC(F)(F)C(F)F)c1)N1CCN(c2ccccc2)CC1	94.7	-8.4	-1.3	78.7	-2.5
c1ccc(N2CCN(c3c4c(nc5ncnn35)CCC4)CC2)cc1	89.2	-5.5	-6.2	/	-3.4
COc1ccc(S(=O)(=O)NCc2ccc(C(=O)O)cc2)cc1	95.9	-2.4	-0.4	/	-0.7
Cn1cccc1Cc1nnc(SCC(=O)Nc2ccc(F)cc2)n1CCc1ccccc1	93.8	-12.1	13.9	/	-6.0
